# NS1 function inh: blocks influenza NS1 protein function | Potency, µM (series often up to 46.1 µM), without a hit: at the top dose activity, positive = more growth | actives 0.4% (n = 270,000) | AID 2326; further: potency means the concentration at half of the fitted maximal effect; actives are rising curves; nearly all actives have a fitted effect of over 50% in size
#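 Recovery from NS1-induced slow growth read by OD600 in budding yeast switched to galactose assay medium (pH 6.0, -URA) at 1:100 dilution. Compound 23 nl per well; the matching strain lacking NS1 serves as control.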
# Cruzain noTriton: inhibitors of Trypanosoma cruzi cruzain without detergent | P25779 | purified cruzain, Z-FR-AMC fluorescence, no detergent | Potency, µM, without a hit: max response, negative = inhibition, hits mostly inhibitors | actives 2.3% (n = 200,000) | AID 1476; active means well fitted curve in the direction sought with a large enough effect; inconclusive means small, poorly fitted or top-dose-only effect, or another doubt; inactive means no such curve, though single readings can be large; an effect the other way counts as inactive or inconclusive;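 further: potency means the concentration at half of the fitted maximal effect; plate controls were enzyme without inhibitor for no effect and buffer without enzyme for full effect; nearly all actives have a fitted effect of over 40% in size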
# Target sequence (P25779 123-467 limits assumed): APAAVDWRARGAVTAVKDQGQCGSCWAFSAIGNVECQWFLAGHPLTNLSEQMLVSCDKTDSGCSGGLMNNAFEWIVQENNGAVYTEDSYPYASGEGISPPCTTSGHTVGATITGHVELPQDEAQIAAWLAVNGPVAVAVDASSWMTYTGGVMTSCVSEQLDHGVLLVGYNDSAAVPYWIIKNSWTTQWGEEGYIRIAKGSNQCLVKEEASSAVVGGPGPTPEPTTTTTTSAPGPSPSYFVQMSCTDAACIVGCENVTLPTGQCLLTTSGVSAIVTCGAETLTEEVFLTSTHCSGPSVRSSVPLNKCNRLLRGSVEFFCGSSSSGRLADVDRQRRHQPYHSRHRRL
#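 Purified cruzain at 1.5 nM, pre-incubated 15 min with compound at room temperature in 100 mM sodium acetate pH 5.5, 5 mM DTT, 0.00005% Triton X-100. Reaction started with 2 uM Z-FR-AMC; AMC fluorescence increase over 60 s gives rate.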
# Cruzain Triton: blocks cruzain activity in presence of Triton detergent; P25779; purified cruzain, Z-FR-AMC fluorescence, 0.01% Triton; Potency, µM, for the others: max response, negative = inhibition, most hits filed as inhibitors; actives 0.43% (n = 200,000); active means well fitted curve in the direction sought with a large enough effect; inconclusive means small, poorly fitted or top-dose-only effect, or another doubt; inactive means no such curve, though single readings can be large; an effect the other way counts as inactive or inconclusive;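 further: potency means the concentration at half of the fitted maximal effect; plate controls were neutral wells for no effect and buffer without enzyme for full effect; nearly all actives have a fitted effect of over 40% in size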
#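 Compounds were screened in titration against cruzain (1.5 nM) with 0.01% Triton X-100 to counter colloidal aggregation. Activity was the AMC fluorescence increase over 60 s after adding 2 uM Z-FR-AMC at pH 5.5.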
# NS1 inh valid: influenza NS1 function inhibition validation. shares compounds with NS1 function inh. influenza NS1 function cell assay, 15-point titration. activity change, negative = inhibition, % at 32.9 µM. 1,400 tested, under 10 active; further: 0% is about no effect
# Flu PR8 replic: influenza NS1 inhibitors: inhibition of influenza A/PR/8/34 replication; shares compounds with NS1 function inh; MDCK infected influenza A/PR/8/34, virus titer TCID50; hits give low values; virus titer (log TCID50), log10 TCID50 at 5 µM; actives 30% (n = 95); AID 504647; call rule not given here
# * hit, by the source's call; ? = inconclusive; nt = no result shown; ! = not confirmed by another sample. The full list was thinned out, with hits kept by preference. Unless noted, the call rests on the fitted dose curve.
SMILES,NS1 function inh,Cruzain noTriton,Cruzain Triton,NS1 inh valid,others
N#CC1=C(N)NC(SCC(=O)O)=C(C#N)C12CCCC2,2.2µM*,-15%,-4%,0,
COc1ccc(COc2cc(-c3cccc(OC)c3)nc3ccc(N)cc23)cc1,4.5µM*,?,0%,-4,
c1cc2c(cc1Nc1nc(-c3ccc4c(c3)OCO4)cs1)OCCO2,7.1µM*,10µM*,0%,-12,
Oc1ccc(Nc2nc(-c3ccc(Cl)cc3)cs2)cc1,nt,-28%,-15%,nt,
Cc1ccc(S(=O)(=O)N2CCC(C(=O)Nc3ccccc3N3CCCCC3)CC2)cc1,5µM*,-22%,2%,4,
Cc1[nH]c2ccccc2c1NC(=O)CN1CCN(c2cccc(C(F)(F)F)c2)CC1,-131%,?,-16%,nt,
Cc1nn(-c2ccccc2)c2sc(-c3n[nH]c(=S)o3)cc12,2.5µM*,6%,-16%,?,
Cc1ccc(C)c2[nH]c(=O)c(C(c3nnnn3Cc3ccccc3)N3CCc4ccccc4C3)cc12 (configuration not stated),10µM*,-13%,-5%,12,
O=C(CCCn1c(=O)[nH]c2ccccc2c1=O)N1CCN(c2ccccc2)CC1,nt,-13%,4%,nt,
N#C/C(=C\c1ccc(OCc2ccccc2)cc1)C(=O)Nc1ccc(C(=O)O)cc1,-56%,nt,nt,nt,
Cc1ccc(NC(=O)C(Nc2cccc(C)c2)c2ccccc2)cc1 (configuration not stated),?,-20%,-7%,?,
Cc1ccc(CCNC(=O)c2cc3ccccn3n2)cc1,nt,-8%,-2%,nt,
COc1ccccc1-n1c(SCC(=O)NC(C)(C)C)nc(O)cc1=O,8.9µM*,1%,1%,36,Flu PR8 replic=7.7
CC(C)(C)NC(=O)c1ccccc1-c1nc2ccccc2s1,?,nt,nt,16,Flu PR8 replic=8.5
CCOc1ccc(NC(=O)Cn2ncc3c2-c2cc(C)ccc2OC3)cc1,nt,10%,-3%,nt,
CCOC(=O)N1CCN(S(=O)(=O)c2ccc(C(=O)N(CCN(CC)CC)c3nc4c(C)cccc4s3)cc2)CC1,-7%,nt,nt,nt,
O=C(CSc1ccc(Cl)cc1)NC1=NN(c2ccccc2)C(=O)C1,11µM*,nt,nt,24,
COC(=O)[C@@]1(Cc2ccc(F)cc2)[C@H]2c3cc(C(=O)N4CCCC4)n(Cc4ccc(C(F)(F)F)nc4)c3C[C@H]2CN1C(=O)c1ccccc1,11µM*,?,-4%,3,
CCOc1ccccc1NC(=O)COC(=O)C(CC(C)C)N1C(=O)C2CC=CCC2C1=O (configuration not stated),-3%,8%,-26%,nt,
O=C(O)CC(c1cccc2ccccc12)N1Cc2ccccc2C1=O (configuration not stated),?,nt,nt,15,
CCC[C@@H]1O[C@@H]2C[C@@H]3[C@H]4CCC5=CC(=O)C=C[C@@]5(C)[C@H]4[C@H](O)C[C@@]3(C)[C@@]2(C(=O)CO)O1,nt,-12%,-3%,nt,
CCC(=O)Nc1ccc(Cl)c(NC(=S)NC(=O)c2ccco2)c1,7%,-4%,-4%,nt,
CC(C)Cn1c(N)c(C(=O)COC(=O)c2ccc3ccccc3n2)c(=O)n(C)c1=O,10µM*,?,-4%,-6,
CS(=O)(=O)Nc1cccc(-c2cncnc2NCc2cccnc2)c1,nt,3%,2%,nt,
CN1C(=O)C2(c3ccccc31)N(c1ccc(F)c(Cl)c1)C(=O)CS2(=O)=O (configuration not stated),nt,?,-1%,nt,
SMILES,NS1 function inh,Cruzain noTriton,Cruzain Triton,NS1 inh valid,others
O=C(NC(=S)Nc1ccc(NC(=O)c2cccs2)cc1)c1cc2ccccc2o1,11%,?,-12%,nt,
O=c1oc2ccccc2cc1-c1cn2cc(Cc3ccc(Br)cc3)sc2n1,nt,3%,-2%,nt,
Cc1cc(C)c(N(C(=O)Cn2nnc3ccccc32)C(C(=O)NC(C)(C)C)c2ccsc2)c(C)c1 (configuration not stated),8%,?,-3%,nt,
COCCOC(=O)C1=C(C)NC(SCC(=O)NC(C)(C)C)=C(C#N)C1c1ccco1 (configuration not stated),1%,12%,-4%,nt,
CCOC(=O)c1c(NC(=O)c2cc(-c3ccccc3OC)on2)sc(C)c1C,nt,-3%,-2%,nt,
Cc1nn2c(-c3cccc(NC(=O)c4ccccc4)c3)nnc2c2ccccc12,nt,-4%,0%,nt,
CNC(=O)/C(C#N)=C/c1ccc(-c2ccccc2[N+](=O)[O-])o1,-8%,nt,nt,nt,
CN(C)C(=O)c1ccc(-c2nccc(NCc3cccnc3)n2)cc1,nt,-1%,0%,nt,
CCCCCC(O)/C=C/C=C\CCCCCCCC(=O)O (configuration not stated),nt,-3%,-2%,nt,
COc1ccc(OC)c(CNC(=O)C2CCN(S(=O)(=O)N3CCCC3)CC2)c1,-9%,-8%,2%,nt,
COC(=O)c1ccc(N2NC(=O)/C(=C/c3cc(OC)c(OC)c(OC)c3)C2=O)cc1,5%,nt,nt,nt,
COc1cccc(/C=N/NC(=O)N/N=C/c2cccc(OC)c2O)c1O,6%,nt,nt,nt,
CCCC12C(=O)C(C)(C(c3ccccc3)=C1c1ccccc1)C1C(=O)N(c3ccc(C)cc3)C(=O)C12 (configuration not stated),10µM*,20µM*,-1%,-26,Flu PR8 replic=6.5*
O=C(O)COc1ccccc1/C=N/NC(=O)CSc1nnc(SCc2cccc3ccccc23)s1,3.5µM*,nt,nt,-29,Flu PR8 replic=7.5*
Cc1cccc(-c2nc3c(cnn3-c3ccccc3)c(=O)n2-c2ccc(Cl)cc2)c1,nt,?,-9%,nt,
COc1cc(C2Oc3nc(SC)nnc3-c3ccccc3N2C(C)=O)cc(Cl)c1OC (configuration not stated),nt,6%,-7%,nt,
CCCn1c(SCC(=O)N2CCN(S(=O)(=O)c3ccc(Cl)cc3)CC2)n[nH]c1=O,-4%,11%,-7%,nt,
COc1ccc(C2C(C(=O)c3sc(C)nc3C)=C(O)C(=O)N2CCCn2ccnc2)cc1OC (configuration not stated),1.8µM*,4%,0%,-6,
Cc1ccc(CN(Cc2ccco2)C(=O)COc2ccc(Cl)cc2)o1,nt,-5%,-6%,nt,
Cc1ccc(-n2c(SCC(=O)Nc3ccc4c5c(cccc35)CC4)nc(O)c(C)c2=O)cc1,7.9µM*,?,-14%,38,
CC(C)CC(NC(=O)C(Cc1ccc(OCc2ccccc2)cc1)NC(=O)OC(C)(C)C)C(N)=O (configuration not stated),18%,-2%,-1%,nt,
CCc1cccc(N2C(=O)CS(=O)(=O)C23C(=O)N(Cc2ccc(F)cc2)c2ccc(C)cc23)c1 (configuration not stated),nt,?,-1%,nt,
COc1cccc(Cn2c(=O)cnc3cnc(N(C)C)nc32)c1,nt,-9%,-8%,nt,
COc1ccc(-c2nn(-c3ccccc3)cc2/C=C2/SC(=S)N(CCC(=O)O)C2=O)cc1,3%,nt,nt,nt,
CC(=O)N1CCC2(CC1)CN(C(c1ccccc1)c1ccccc1)C2,nt,-6%,-1%,nt,
CCC1(CC)NC(=O)N(CC(=O)OCn2nnc3ccccc3c2=O)C1=O,7.1µM*,3%,-2%,3,
Cc1cccc(OCC(=O)N(Cc2sccc2C)C2CCS(=O)(=O)C2)c1 (configuration not stated),nt,11%,-2%,nt,
O=C(NCCN1C(=O)S/C(=C\c2ccc(F)cc2)C1=O)C1CCN(S(=O)(=O)c2cccs2)CC1,?,3%,-8%,2,
CC(C)c1cccc2c([Si](C)(C)C)c3c(nc12)-c1cccc(=O)n1C3,nt,?,-14%,nt,
CCCC(C)C(=O)Nc1nc(C)c(-c2csc(Nc3ccc(Cl)cc3)n2)s1 (configuration not stated),4.5µM*,10µM*,2%,-10,
